Screening results from PubChem.
VHR inh abs: inhibitors of human VHR1 phosphatase (DUSP3); 290,000 tested, 0.52% active; recombinant VHR phosphatase, pNPP absorbance; inhibition, % at 13.3 µM; P51452; in the data active = inhibition above about 50%
Target sequence (P51452 whole entry, looked up): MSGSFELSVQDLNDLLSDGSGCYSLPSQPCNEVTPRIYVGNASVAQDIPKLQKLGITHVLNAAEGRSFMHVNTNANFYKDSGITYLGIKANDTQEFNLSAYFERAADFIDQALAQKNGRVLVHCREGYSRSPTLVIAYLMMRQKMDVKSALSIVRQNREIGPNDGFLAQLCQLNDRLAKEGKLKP
MazF activator: activators of E. coli MazEF toxin-antitoxin RNase. P0AE70. FAM/BHQ RNA-DNA oligo cleavage fluorescence, 5 h. activation, % at 20 µM. 350,000 tested, 0.32% active; in the data active = activation above about 50%
Target sequence (P0AE70 whole entry, looked up): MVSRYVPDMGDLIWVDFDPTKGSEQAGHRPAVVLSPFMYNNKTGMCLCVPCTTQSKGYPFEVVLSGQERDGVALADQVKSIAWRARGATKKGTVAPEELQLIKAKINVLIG
PrPC TRFRET: inhibitors of human cell surface prion protein PrPC; TR-FRET read-out; inhibition, % at 13.8 µM; 370,000 tested, 0.43% active; AID 720596; in the data active = inhibition above about 24%; also: 0% = median of the test wells and 100% = reference compound wells
PrP 5UTR inh: suppresses PrP 5' UTR mRNA reporter expression | inhibition, % (no concentration beside the values) | 340,000 tested, 0.35% active | AID 488862 | cell-based PrP 5' UTR mRNA reporter, plate reader; in the data active = inhibition above about 52%; also: 0 = median of the neutral control wells
Mtb hypoxia rep: inhibitors of hypoxia-regulated fluorescent reporter in Mycobacterium tuberculosis; 300,000 tested, 0.1% active; AID 1159583; M. tuberculosis hypoxia-regulated fluorescent reporter, fluorescence; fluorescence inhibition, % (test concentration not listed); in the data active = fluorescence inhibition mostly above about 23%, no sharp cut-off; inactive = mostly below about 17%
SARS 3CLpro inh: SARS-CoV 3CLpro protease inhibition | inhibition, % at 6 µM | 290,000 tested, 0.14% active | recombinant SARS-CoV 3CLpro, quenched FRET peptide cleavage | AID 1706 | P0C6X7; in the data active = inhibition above about 12%
* hit, by the source's call; / = not tested or not shown; + = active, no number. Sampled rows, rich in hits. Any-hit rate of the full collection: about 1.5%.

SMILES	VHR inh abs	MazF activator	PrPC TRFRET	PrP 5UTR inh	Mtb hypoxia rep	SARS 3CLpro inh
COc1ccc(NC(=O)c2ccccc2[N+](=O)[O-])cc1	55*	2	-6	-23	-1	6
CC(=O)/C(N=Nc1cc(C)ccc1O)=C(\C)O	-8	105*	6	-20	5	2
CC(C)NC(=S)NN=CC1=CCC2CC1C2(C)C (stereo unspecified)	/	/	/	/	11	/
COC(=O)CCC(=O)NC1CC(C)(C)Cc2c1cnn2-c1ccccc1 (stereo unspecified)	57*	0	7	-32	1	-5
C=C1C(=O)O[C@H]2[C@H]1[C@H](OC(=O)/C(C)=C\C)C[C@]1(CO1)[C@@H]1[C@H](OC(C)=O)C=C(C)[C@]21O	/	5	1	-17	/	/
CCCCOc1ccc(C(=O)Nc2ccc(S(=O)(=O)Nc3cc(C)on3)cc2)cc1OC	22	56*	5	-3	11	2
COC(=O)c1c(NC(=O)/C=C/c2ccco2)sc2c1CCC2	-7	57*	0	-11	4	-4
O=C(Nc1ccc2nc3n(c(=O)c2c1)CCCCC3)c1cc([N+](=O)[O-])ccc1F	6	5	-26	-5	/	6
CC1CN(C(C)CO)C(=O)Cc2cc(NC(=O)Nc3ccc(C(F)(F)F)cc3)ccc2OC1CN(C)S(=O)(=O)c1cn(C)cn1 (stereo unspecified)	/	/	/	/	-13	/
Cc1nc(C)c(-c2csc(Nc3ccc(N)cc3)n2)s1	57*	18	-12	-44	6	-4
O=C(Nc1ccc(Cl)c(C(F)(F)F)c1)C1CC=CC2CCN(C3CCCCC3)C(=O)C21 (stereo unspecified)	/	/	/	/	6	/
Cn1ncc(Cl)c1C(=O)NN=Cc1ccccn1	/	/	/	/	-4	/
O=C(NN=C/C=C\c1ccco1)c1cccnc1	/	/	/	/	9	/
COc1cccc(CN(C)C(=O)c2cccc(S(=O)(=O)NCc3ccccc3)c2)c1OC	/	6	-1	-12	-9	/
COc1ccc2c(Cl)c(C(=O)NN=C3CCCC(=O)C3)sc2c1	/	/	/	/	-4	/
CCc1nc(NC(Cc2c[nH]c3ccccc23)C(=O)O)c2oc3ccccc3c2n1 (stereo unspecified)	/	/	/	/	8	/
CCCn1c(SCC(=O)Nc2nc(-c3ccc(OC)cc3)cs2)nc2c1c(=O)n(C)c(=O)n2C	3	193*	-5	-14	7	1
O=C1C=C(c2cccc3c2Oc2ccccc2S3)CC(c2ccc(Cl)cc2)C1 (stereo unspecified)	/	/	/	/	11	/
Clc1cccc(CONC=Nc2ncnc3sccc23)c1	/	/	/	/	10	/
O=C(Cc1n[nH]c(=O)[nH]c1=O)N/N=C/c1c(O)ccc2ccccc12	-7	71*	-13	-20	/	5
O=C(OCc1ccccc1)c1ccc(NCc2cc(O)ccc2O)cc1	/	-22	46*	-22	/	/
Fc1ccc(CSc2nnc(-c3ccccn3)o2)cc1	13	5	3	-43	39*	4
C#CCNC(=O)C1=CC(c2csc3ccccc23)CC(OCc2ccc(CO)cc2)O1 (stereo unspecified)	/	/	/	/	11	/
Cn1c(SCC(=O)NN=Cc2ccncc2)nc2ccccc21	/	/	/	/	-11	/
COc1ccccc1NC(=O)CN1CCN(C2c3ccccc3-c3ccccc32)CC1	51*	-1	0	-12	/	6
SMILES	VHR inh abs	MazF activator	PrPC TRFRET	PrP 5UTR inh	Mtb hypoxia rep	SARS 3CLpro inh
Nc1cc(SCc2ccc(Cl)cc2Cl)ncn1	/	56*	3	-27	1	/
O=C1CSC(c2ccc([N+](=O)[O-])cc2)N1c1ccc(O)cc1 (stereo unspecified)	57*	1	-19	1	1	-3
CC=C(C)C(=O)Nc1cccc(C2=NOC3(C2)CC(C(N)=O)N(C(=O)C=CCC)C3)c1 (stereo unspecified)	/	/	/	/	5	/
COc1ccc2c(c1)C(C)=CC(C)(C)N2S(=O)(=O)c1ccc(Br)cc1	15	1	17	39	20	-1
CSc1ccccc1OCc1cc(C(=O)NC2CCc3ccccc32)no1 (stereo unspecified)	51*	-1	1	-5	-3	-1
CCOc1cc(C(=O)NCC(=O)NN=Cc2sccc2C)cc(OCC)c1OCC	/	/	/	/	14	/
Cc1ccc(NC(=O)Cn2ncc3c([nH]c4ccccc43)c2=O)cc1Cl	58*	-2	5	-20	5	0
CSc1ncccc1C(=O)OCC(=O)c1ccc[nH]1	/	-3	-4	-16	22*	/
Cc1cc(C(=O)CSc2cccc[n+]2[O-])c(C)n1-c1ccccc1	1	-8	1	-10	18	-4
Cc1ccc(C(=O)NC(C)c2ccc(C)c(C)c2)s1 (stereo unspecified)	/	11	3	-13	22	/
Cc1ccc(CSc2ccc(-c3ccco3)nn2)cc1	53*	-3	9	-45	-5	-1
Cc1ccc(S(=O)(=O)Nc2c(C)n(C)n(-c3ccccc3)c2=O)cc1C(=O)OC(C)C(=O)c1ccccc1 (stereo unspecified)	/	6	-7	-21	21*	/
COc1ccc(Nc2nc3cc(C)ccc3cc2C#N)c(OC)c1	39	62*	3	26	2	5
Cc1cc(C(=O)Nc2ccc(Nc3ccccc3)cc2)ccc1[N+](=O)[O-]	38	29	-2	-22	4	3
CCn1c(SCC(=O)NC(=O)NCc2ccco2)nc2sc(C)c(C)c2c1=O	-10	-3	4	-3	38*	-4
COc1cccc(C=NNC(=O)C(=O)NCc2cccnc2)c1	/	/	/	/	14	/
CCn1c2ccc(OC)cc2c2nc3ccccc3nc21	13	18	-11	/	6	-4
Cc1nc(N2CCN(C(=O)c3ccco3)CC2)c2oc3ccccc3c2n1	29	2	6	-1	13	/
C=CC[n+]1ccc(/C=C2\C=Cc3cc(C)ccc3N2CC)c2ccccc21	-1	5	/	2	36*	-4
[O-][n+]1c2ccccc2[n+]([O-])c2cc(O)ccc21	6	17	-54	-15	42*	-3
CCN(CC)S(=O)(=O)c1ccc(NC(=O)Nc2cccc(C(F)(F)F)c2)cc1	20	3	43*	-25	2	7
C#CCOCCOCCOCCNc1nc(N2CCN(C(=O)C(CCCCN)n3cc(C(N)CC(N)=O)nn3)CC2)nc(N2CCN(C(=O)C(C(C)O)n3cc(C(N)CCCCN)nn3)CC2)n1 (stereo unspecified)	/	/	/	/	8	/
C/C(C=NNC(=O)c1ccncc1)=C\c1ccco1	/	/	/	/	6	/
